In PubChem BioAssay AID504333 (National Center for Advancing Translational Sciences (NCATS), 2011):
Values joined by “and” are separate entries in the source; they are usually repeats but may differ in a detail not shown here. Identical values can stand only once. Out of some 360,000 compounds screened, about 16,000 (4.4%) were called active. About 9% were inconclusive and are not listed. The call rests on the fitted dose curve; in most records, active means well fitted inhibition curve with a large enough effect; inconclusive means small, poorly fitted or top-dose-only effect; inactive means no such curve, though single readings can be large or run the other way. For the sample, actives were picked, then their nearest neighbours and some compounds at random.

Each compound was assayed against Bromodomain adjacent to zinc finger domain protein 2B (Homo sapiens) (UniProt Q9UIF8) (assay: qHTS Assay for Inhibitors of BAZ2B). Conditions: AlphaScreen BAZ2B-H3K14Ac peptide displacement; series mostly up to 114 µM; activity change, negative = inhibition: at the top concentration.
Source text: BAZ2B (bromodomain adjacent to zinc finger domain, 2B) belongs to a family of ubiquitously expressed bromodomain containing proteins, which biological function has not yet been elucidated. […] The interaction of BAZ2B with ISWI mediated by the BAZ1 motif has recently been described. […] The protocol is based on the AlphaScreen (PerkinElmer) displacement assay developed by NCGC [5], but uses the peptide ligand Biot-H3K14Ac, a high affinity binding partner for BAZ2B, in an AlphaScreen format. Although AlphaScreen has significant advantages with its utility in a variety of epigenetic target assays, the primary screening data provided in this deposition should be used with caution due to the prevalence of screening artifacts. The top compound concentration tested was 110uM in this assay, which increases number of actives and potential artifacts. An AlphaScreen counterscreen is highly recommended to be run against any putative actives to eliminate non-specific artifacts. Alternatively, one can use other AlphaScreen assays in PubChem to filter out promiscuous hits. Eberharter, A. et al. ACF1 improves the effectiveness of nucleosome mobilization by ISWI through PHD-histone contacts. The EMBO journal 23, 4029-4039. 2004. PMID: 15457208 [2] Jones, M.H. et al. A novel family of bromodomain genes. Genomics 63, 40-45. 2000. PMID: 10662543 [3] Yasgar, et al. Compound Management for Quantitative High-Throughput Screening. JALA. 2008 Apr;13(2):79-89. PMID: 18496600 [4] Inglese, et al. Quantitative high-throughput screening: a titration-based approach that efficiently identifies biological activities in large chemical libraries. Proc Natl Acad Sci. 1;103(31):11473-8. 2006. PMID: 16864780 [5] Quinn et al. A chemiluminescence-based method for identification of histone lysine methyltransferase inhibitors. Mol Biosyst 6(5): 782-8. 2010. PMID: 20567762 [6] Baell,Holloway. New substructure filters for removal of pan assay interference compounds (PAINS) from screening libraries and for their exclusion in bioassays. J Med Chem. 53(7):2719-40. 2010. PMID: 20131845 NIH Molecular Libraries Probe Production Network [MLPCN] NIH Chemical Genomics Center [NCGC] Structural Genomics Consortium (SGC) NIH Grant: 5U54 MH084681-02
To each well of a 1,536w plate, 2ul of BAZ2B protein (final 50nM) and 1ul biotinylated histone peptide acetylated at Lys14 [b-H3(5-23)K14Ac] (final 50nM) were added in 1x PBS buffer, pH 7.4, containing 0.01% Tween-20, using a nanoliter dispenser. Formation of a protein-peptide complex proceeded at room temperature for 30 min. A Kalypsys pin-tool was employed to transfer 23 nL of library compound solution in DMSO to each well. Following a 30 min incubation of the protein-peptide complex with compounds at room temperature, a mixture of 40 ug/mL each streptavidin-coated donor and nickel chelate acceptor AlphaScreen beads (final 10 ug/mL) were added in a 1ul dispense for a final volume of 4ul. A brief centrifugation followed (1000rpm, 1 min) and were then incubated protected from the light for 20 min at room temperature. Plates were read on an EnVision multilabel plate reader using the 1,536 plate HTS AlphaScreen aperture (excitation time 80 ms, measurement time 240 ms).
Further: nearly all actives have a fitted effect of over 60% in size.
On the % scale 0 is the no-effect control and ±100 the full control effect; potency means the concentration at half of the fitted maximal effect.

Chain of Bromodomain adjacent to zinc finger domain protein 2B (Homo sapiens) (Q9UIF8 whole entry, looked up, the tested form may be a part): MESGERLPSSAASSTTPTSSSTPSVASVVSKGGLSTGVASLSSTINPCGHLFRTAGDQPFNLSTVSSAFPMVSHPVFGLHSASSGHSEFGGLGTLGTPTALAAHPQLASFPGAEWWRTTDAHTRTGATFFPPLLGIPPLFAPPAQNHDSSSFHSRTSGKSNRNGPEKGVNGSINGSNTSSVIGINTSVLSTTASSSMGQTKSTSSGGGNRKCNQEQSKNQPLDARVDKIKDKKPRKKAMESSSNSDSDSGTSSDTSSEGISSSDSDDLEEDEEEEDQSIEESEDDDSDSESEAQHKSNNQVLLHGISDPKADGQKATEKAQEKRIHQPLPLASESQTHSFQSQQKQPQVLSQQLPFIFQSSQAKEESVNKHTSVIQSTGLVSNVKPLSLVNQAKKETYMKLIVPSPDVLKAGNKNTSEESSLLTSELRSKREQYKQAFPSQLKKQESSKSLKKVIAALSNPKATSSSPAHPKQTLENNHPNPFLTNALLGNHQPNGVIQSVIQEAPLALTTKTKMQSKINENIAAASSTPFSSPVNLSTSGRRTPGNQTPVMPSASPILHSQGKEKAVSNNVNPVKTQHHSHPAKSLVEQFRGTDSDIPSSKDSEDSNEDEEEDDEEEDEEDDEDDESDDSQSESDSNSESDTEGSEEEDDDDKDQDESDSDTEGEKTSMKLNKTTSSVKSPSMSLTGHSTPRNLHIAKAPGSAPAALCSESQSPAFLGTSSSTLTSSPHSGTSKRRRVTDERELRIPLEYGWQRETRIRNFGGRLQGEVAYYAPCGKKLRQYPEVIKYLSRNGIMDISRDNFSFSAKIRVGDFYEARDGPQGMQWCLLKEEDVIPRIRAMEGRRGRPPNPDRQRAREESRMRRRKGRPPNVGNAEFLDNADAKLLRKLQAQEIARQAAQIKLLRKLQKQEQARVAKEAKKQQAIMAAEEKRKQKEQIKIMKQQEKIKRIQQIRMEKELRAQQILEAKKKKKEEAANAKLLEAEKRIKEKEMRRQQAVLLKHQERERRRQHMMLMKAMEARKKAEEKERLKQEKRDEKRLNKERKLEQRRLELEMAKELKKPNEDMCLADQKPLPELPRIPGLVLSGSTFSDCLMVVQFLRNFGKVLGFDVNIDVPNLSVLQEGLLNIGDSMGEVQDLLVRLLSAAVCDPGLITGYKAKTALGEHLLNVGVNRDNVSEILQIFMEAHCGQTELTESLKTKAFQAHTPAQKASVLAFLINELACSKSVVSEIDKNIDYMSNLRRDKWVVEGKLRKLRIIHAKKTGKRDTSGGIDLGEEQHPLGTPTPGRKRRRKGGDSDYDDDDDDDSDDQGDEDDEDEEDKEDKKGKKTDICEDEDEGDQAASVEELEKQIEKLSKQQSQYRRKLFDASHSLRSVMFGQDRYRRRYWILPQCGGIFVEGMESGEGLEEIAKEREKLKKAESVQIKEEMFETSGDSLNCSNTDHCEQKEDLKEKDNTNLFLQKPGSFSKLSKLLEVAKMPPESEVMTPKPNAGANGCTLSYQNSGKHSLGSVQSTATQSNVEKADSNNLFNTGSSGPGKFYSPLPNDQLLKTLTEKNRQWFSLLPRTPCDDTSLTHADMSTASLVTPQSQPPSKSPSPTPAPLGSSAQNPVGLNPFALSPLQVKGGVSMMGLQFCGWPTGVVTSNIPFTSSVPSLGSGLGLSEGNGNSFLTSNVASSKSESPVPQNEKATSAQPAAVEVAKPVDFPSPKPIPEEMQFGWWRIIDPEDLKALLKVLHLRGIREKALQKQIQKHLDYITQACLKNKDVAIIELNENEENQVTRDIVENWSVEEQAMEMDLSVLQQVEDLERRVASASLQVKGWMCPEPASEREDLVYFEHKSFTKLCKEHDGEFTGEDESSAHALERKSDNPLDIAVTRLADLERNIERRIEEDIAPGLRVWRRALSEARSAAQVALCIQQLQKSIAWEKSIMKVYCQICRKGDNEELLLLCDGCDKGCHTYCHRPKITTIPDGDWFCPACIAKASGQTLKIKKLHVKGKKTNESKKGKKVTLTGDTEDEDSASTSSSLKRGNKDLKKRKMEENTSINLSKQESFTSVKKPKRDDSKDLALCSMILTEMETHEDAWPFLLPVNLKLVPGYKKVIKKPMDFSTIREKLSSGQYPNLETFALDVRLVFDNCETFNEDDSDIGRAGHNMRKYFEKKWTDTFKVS

Activity change, negative = inhibition, inactive:
Cc1cc(/C=C2/SC(=O)N(CC(=O)OC(C)C)C2=O)c(C)n1C -4.3%
Cc1ccc(NC(=O)Cn2c(=O)n(-c3ccccc3)c(=O)c3c4c(sc32)CCCC4)cc1 -2.88%
CCOC(=O)C1=C(C)NC(SC)=NC1c1ccccc1 (centres undefined) 2.29%
O=C(CSc1nnc(-c2ccncc2)n1-c1ccccc1)Nc1ccc(Cl)c(Cl)c1 2.59%
Cc1ccnc(N2CCCC(C(=O)NC3CC3)C2)n1 (centres undefined) 1.89%
Cc1ccc(OCC(=O)Nc2ccc(Cl)c(-c3nc4ccccc4[nH]3)c2)cc1C -24.8%
O=C(CN1C(=O)CCC1=O)Nc1ccc(S(=O)(=O)N2CCOCC2)cc1 -5.81%
Cc1c(-c2cccc(NC(=O)C(C)(C)C)c2)nc2ncccn12 6.49%
Cc1cc(=O)n(CC(=O)Nc2cccc([N+](=O)[O-])c2)c(-n2nc(C)cc2C)n1 -21.5%
CCCCCn1c(CCNC(=O)c2ccc(F)cc2)nc2ccccc21 0.99%
COc1ccccc1OCCOc1ccc(/C=C2\C(=N)N3N=C(C)SC3=NC2=O)cc1 -25.9%
CN(C)S(=O)(=O)c1ccc(Oc2ccc(S(=O)(=O)N(C)C)cc2)cc1 0.486%
COc1cc(OC)cc(C(=O)OCC(=O)Nc2ccc(F)cc2F)c1 -10.2%
Cc1ccc(CN2C(=O)N/C(=C/c3cc(C)n(-c4ccccn4)c3C)C2=O)cc1 -9.16%
CCOc1ccc(-n2c(O)c(/C=N/Nc3nc(C)cc(C)n3)c3ccccc3c2=O)cc1 -7.49%
COc1ccc(C)cc1NC(=O)COCc1cc(-c2cccs2)on1 33.5%
CCCCN(CC)CCCNC(=O)c1nn(C)c2c1CS(=O)(=O)c1ccccc1-2 -1.12%
COc1cccc(CC(=O)Nc2ccc(-c3csc(C)n3)cc2)c1 -13.6%
COc1cc(NS(=O)(=O)c2ccc3c(c2)OCC(C(=O)N2CCCC2)O3)cc(OC)c1 (centres undefined) -12.5%
O=C(CSc1nc2ccccc2nc1Cc1ccccc1)N1CCCCC1 36%
Cc1ccccc1-n1c(SCC(=O)Nc2cccc3ccccc23)nc(O)cc1=O -38.7%
COc1ccccc1CNCc1cccs1 2.33%
COc1cccc(-c2cc(C(=O)Nc3ccc(C)cc3)[nH]n2)c1 -10.2%
COc1cccc(-c2nc(S(=O)(=O)c3ccc(C)cc3)c(NCc3ccccc3)o2)c1 17.1%
CC(C)(C)c1cc(C(=O)N/N=C/c2ccc([N+](=O)[O-])s2)n[nH]1 -1.13%
Cc1cc(Cl)ccc1OCCCC(=O)NCc1ccccn1 -6.56%
CCC1CCCCN1C(=O)Cn1c(=O)n(CCCCCC(=O)NCc2ccccc2)c(=O)c2sccc21 (centres undefined) 4.84%
CCOc1ccc(CNC(=O)CCc2c(C)nn(-c3ccc(N4CCCCC4)nn3)c2C)cc1 -15.5%
CCN(C(=O)c1sc2cc(OC)ccc2c1Cl)c1ccccc1 31%
COCCCNC(=O)c1ccc(NC(=O)c2nsc3ccccc23)cc1 -0.501%
CCOC(=O)N1CCc2c(sc3c2c(=O)n(-c2ccc(CC)cc2)c(=O)n3C)C1 2.66%
COc1cccc(CNC(=O)Cn2c(=O)c3cccn3c3ccc(F)cc32)c1OC 4.05%
CC1CCCN(c2nc3c(S(=O)(=O)c4ccc(C(C)C)cc4)nnn3c3ccsc23)C1 (centres undefined) -0.48%
CC(=O)Nc1cccc(NC(=O)CSc2cn(CC(=O)N3CCCC3)c3ccccc23)c1 -15.1%
O=C(NCc1ccc2c(c1)CCN2C(=O)c1ccccc1)Nc1cc(F)ccc1F -2.67%
Cc1cc(C)nc(N/N=C/c2c(C)oc3ccccc23)n1 -14.9%
COc1ccc(-c2nc(CN3CCC(C(=O)NCCN(CC(C)C)CC(C)C)CC3)c(C)o2)cc1OC -14.9%
O=C(CN1CCN(S(=O)(=O)c2ccc(F)cc2)CC1)Nc1ccccc1F 3.45%
COc1ccc(-c2nnc(SCC(=O)c3ccco3)n2-c2ccccc2)cc1 8.78%
COc1cc(CNC(=O)c2cc3n(n2)CCCN(Cc2cccc(F)c2)C3=O)cc(OC)c1OC -4.51%
CCC(C(=O)Nc1cccc(Cl)c1C)n1nc(-c2ccc(C)cc2)ccc1=O (centres undefined) -22.7%
COc1cc2c(cc1OC)C(c1ccccc1Br)NC(=O)C2 (centres undefined) -6.18%
COc1ccc(N=C(C)c2sc3ccccc3c2O)cc1 -14.3%
COc1ccccc1-n1c(-c2ccc(C)cc2)cn2c3c(=O)n(C)c(=O)n(C)c3nc12 -25.8%
OC(C#CCN1CCOCC1)(c1ccccc1)C1CCCCC1 (centres undefined) -5.69% [at 57.1 µM]
CCOC(=O)c1c(C)[nH]c(CCC(=O)NCCCN2CCN(c3cc(C)ccc3C)CC2)c1C -32.7%
Cc1ccc2oc(=O)c3cnn(CC(=O)N4CCN(c5cccc(Cl)c5)CC4)c3c2c1 2.22%
COc1ccccc1N1CCN(CC(=O)NC(=O)NCc2ccco2)CC1 -3.12%
CCOc1cccc(CNC(=O)c2ccc(N3CCCC3)c(NC(=O)Nc3ccccc3CC)c2)c1 -11.9%
COc1cc(/C=C/C(=O)N2CCc3ccccc3C2)cc(OC)c1OC -6.42%
CCN(CCCNC(=O)Cn1ncc2c3ccccc3n(C)c2c1=O)Cc1ccccc1 -2.02%
Cc1cccc(N2CCN(C(=O)c3cc4c(=O)oc5ccccc5c4s3)CC2C)c1 (centres undefined) -9.52%
COc1ccc2oc(=O)cc(CN3CCOCC3)c2c1 7.09%
COc1ccc(/C=C2/C(=O)OCc3cc(OC)c(OC)cc32)c(OC)c1 -4.92%
Cc1nn(CC(=O)N/N=C/c2ccc(F)cc2)c(C)c1[N+](=O)[O-] 4.73%
Cc1ccc(/C=C2/SC(=S)N(CCC(=O)NCCCN3CCOCC3)C2=O)cc1 -37.2%
O=C(Nc1ccc(Br)cc1)c1ccc(Br)c(S(=O)(=O)NCc2ccccc2)c1 -1.45%
CCCC(=O)N1CCN(c2nc3c(OC)ccc(C)c3s2)CC1 -9.35%
CCc1cccc(-n2nnc(-c3nsc(NC(=O)c4ccc(C)cc4)n3)c2C)c1 1.17%
CN(c1cccc(NC(=O)Nc2ccc(Cl)cc2)c1)S(C)(=O)=O 9.77% [at 57.1 µM]
N#Cc1ccsc1NC(=O)CN1CCN(S(=O)(=O)c2cc(Cl)ccc2Cl)CC1 -11.6%
Cc1cc(C)c(NC(=O)CN2CCCCCC2)c(C)c1 -4.99%
Cc1onc(-c2ccc(F)cc2F)c1C(=O)Nc1cccc(C(F)(F)F)c1 -2.91%
Cc1ccccc1CNC(=O)CCc1cn(Cc2ccccc2C)c2ccccc12 -10.3%
CC1=NN(c2ccccc2)C(=O)C1C(=O)c1ccc([N+](=O)[O-])cc1 (centres undefined) -13.4%
CCc1ccc(C(=O)CC2(O)C(=O)N(CCc3ccccc3)c3ccc(Br)cc32)cc1 (centres undefined) -18.3%
CC(=O)N1c2ccc(S(=O)(=O)N3CCCCCC3)cc2CC1C(=O)NCc1ccccc1C (centres undefined) -10.3%
COc1ccccc1C(=O)Nc1c(C(=O)N(C)Cc2ccccc2)sc2nc(C)c(Cl)c(C)c12 -26%
O=C(CCc1nc(CN2CCN(S(=O)(=O)c3ccc(Br)cc3)CC2)no1)N1CCCCC1 -19.9%
COc1ccc(NS(=O)(=O)c2cc(NC(=O)/C=C/c3cc(OC)c(OC)c(OC)c3)ccc2N2CCCCC2)cc1 -4.66%
CCCCCn1c(=O)[nH]c2cc(C(=O)Nc3cc(C)cc(C)c3)ccc2c1=O 3.99%
C/C=C\C=C\C(=O)N1CC2(CC(c3cccc(NC(=O)/C(C)=C\C)c3)=NO2)C[C@H]1C(N)=O (some centres undefined) -9.61%
Cc1cccc(N2CCN(Cc3c(C)n(C)n(-c4ccccc4)c3=O)CC2)c1C 5.93%
COc1ccc(CNC(=O)c2cc3cccc(OC)c3oc2=O)cc1 -15.9%
COc1ccccc1N1CCN(c2ccc([N+](=O)[O-])nc2)CC1 -22%
O=C(Cn1nc(Cc2cccnc2)c2ccccc2c1=O)N1CCN(c2ccccc2F)CC1 -14%
COC(=O)c1sccc1S(=O)(=O)N(CC(=O)Nc1ccc(C)c(F)c1)c1ccc(C)c(C)c1 -8.1%
CC(=O)N1CCN(CC(c2ccccc2)c2ccccc2)CC1 -23.7%
O=C(COc1ccc(Cl)cc1)Nc1ccccc1OCc1cc(=O)n2ccccc2n1 3.37%
Cc1cccc(N2CCN(C(=O)c3cnc(N4CCCC4)nc3C)CC2)c1C -13.1%
COc1cc(/C=N/NC(=O)c2cc(C)n(-c3ccc(F)cc3)c2C)cc(OC)c1O -35.5%

Potency, active:
Cc1cnc(NC(=O)c2ccccn2)s1 35.5 µM
COc1cccc(C(=O)Nc2ccc(N3CCCC3)cc2)c1 31.6 µM
Cc1c(Cl)cnc(NC(=O)COC(=O)c2ccc(S(=O)(=O)NCc3ccco3)cc2)c1Cl 50.1 µM
CCOc1ccc(C(=O)Nc2ccc3nc4c(c(Nc5ccccc5OC)c3c2)CCCC4)cc1 17.8 µM
CCc1nnc(NS(=O)(=O)c2ccc(NC(=S)NC(=O)/C=C/c3cccs3)cc2)s1 50.1 µM
Cc1cc(C(=O)N/N=C/c2ccc(O)c([N+](=O)[O-])c2)c(C)n1-c1ccc(F)cc1 50.1 µM
Cc1cccc(-n2cnc(C(=O)NNC(=S)Nc3ccccc3)c2)n1 22.4 µM
COc1ccc(OCc2n[nH]c(=S)n2N)cc1 56.2 µM
Clc1cccc(CN2COc3c(cc(Cl)c4cccnc34)C2)c1 28.2 µM
CCOc1cc(CNCc2ccccn2)ccc1OCC(=O)NC(C)(C)C 50.1 µM
C[N+]1(CCNC(=O)/C=N/O)CCCCC1 79.4 µM
COc1cc(C2C(C(=O)c3ccc(C)o3)=C(O)C(=O)N2Cc2cccnc2)ccc1O (centres undefined) 56.2 µM
Cc1c(Br)c([N+](=O)[O-])nn1C(C)C(=O)Nc1nccs1 (centres undefined) 79.4 µM
CCOc1ccccc1N1CCN(C(=O)c2ccc3[nH]c(C)c(C)c3c2)CC1 44.7 µM
Clc1ccc(CSc2nncn3c2cc2occc23)cc1 44.7 µM
O=c1[nH]c(=S)[nH]c2[nH]c(=S)[nH]c12 28.2 µM and 22.4 µM
N#Cc1nc(-c2ccc(OCc3ccccc3)cc2)oc1NCCCN1CCOCC1 50.1 µM
Cc1ccccc1Nc1nc(-c2cccnc2)cs1 39.8 µM
